# Entries with a potency or affinity are not part of this list. Values without a mark were called inactive. Active and inactive are the calls of the source.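 How the source made its calls: active means a fitted half-maximal concentration no higher than twice the top valid tested dose, with signal falling as cells die; inconclusive means flat curve between -70% and -30%, or poor fit; inactive means the rest, including signal rising instead of falling.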
# Experiment: viability loss in HeLa cells – cell-based, ATP luminescence, cherry-pick samples, cytotoxicity control, dose response (AID 687004);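 further: 0% = neutral control median and -100% = staurosporine 10 µM control median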
# Conditions: ATP luminescence (CellTiter-Glo), 48 h; series mostly up to 26 µM; activity change, negative = cytotoxicity: at the top concentration
Structure (SMILES),"activity change, negative = cytotoxicity",outcome
S=C(NCc1ccccc1)NCC1COc2ccccc2O1 (centres undefined),5.18%,–
COC(=O)C1=C(C)N(CC(C)C)C(=S)NC1c1ccc(Cl)cc1 (centres undefined),-12.2%,–
O=C(NC(=S)Nc1ccccc1N1CCCC1)c1ccc([N+](=O)[O-])cc1,-1.45%,–
COc1cccc(NC(=S)N2CCC(Cc3ccccc3)CC2)c1,8.6%,–
S=C(Nc1ccccc1Oc1ccccc1)Nc1cccc(Cl)c1Cl,2.89%,–
COC(=O)C1=C(C)N(CC(C)C)C(=S)NC1c1ccc(F)cc1 (centres undefined),-4.83% [at 30 µM],–
O=C(NC(=S)Nc1ccccc1N1CCOCC1)c1cccc([N+](=O)[O-])c1,4.78%,–
CCc1ccc(C(=O)NC(=S)NCc2cccnc2)cc1,1.09%,–
CC=Cc1ccc2n(c1=O)C[C@@H]1[C@@H](CO)[C@H](C(=O)N3CCc4ccccc4C3)N(C(=O)C3CC3)[C@H]21 (mixture of isomers),-2.08%,–
COCC(=O)Nc1ccc2c(c1)C(=O)N(C)C[C@H](OC)[C@@H](C)CN(C(=O)c1ccccc1)[C@@H](C)CO2,5.25%,–
COC(=O)C1=C(C)N(Cc2ccc(Cl)cc2)C(=S)NC1c1cccc(F)c1 (centres undefined),1.55%,–
CCc1ccc(C(C)NC(=S)NCc2ccc(F)cc2)cc1 (centres undefined),15.5%,–
COc1ccc(CNC(=S)NCc2ccc(OC)cc2)cc1,10.5%,–
COC(=O)C1=C(C)N(Cc2ccc(Cl)cc2)C(=S)NC1c1ccccc1 (centres undefined),-8.43%,–
S=C(Nc1ccccc1)Nc1cc(Cl)ccc1Oc1ccccc1,-5.43%,–
C[C@@H]1CN([C@H](C)CO)C(=O)c2cc(C3=CCCCC3)cnc2O[C@H]1CN(C)C(=O)Cc1cccnc1,12.8%,–
CCOC(=O)NC(=S)Nc1ccc(C(C)(C)C)cc1,-2.02%,–
Cc1cc(C(=O)NC(=S)Nc2ccccc2N2CCOCC2)ccc1[N+](=O)[O-],-1.5%,–
COC(=O)C1=C(C)N(Cc2ccc(F)cc2)C(=S)NC1c1cccc(Cl)c1 (centres undefined),–,inactive
Cc1ccc(C(=O)NC(=S)Nc2ccc(N3CCOCC3)cc2)cc1,-0.18%,–
O=C(COC(=O)CCC1CCCC1)Nc1nc2c(F)c(F)c(F)cc2s1,-1.89%,–
COC(=O)C1=C(C)N(Cc2ccc(F)cc2)C(=S)NC1c1cccc(F)c1 (centres undefined),–,inactive
CCOc1ccc(CNC(=S)NCc2ccc(OCC)cc2)cc1,7.21%,–
COC(=O)C1=C(C)N(Cc2ccc(Br)cc2)C(=S)NC1c1ccccc1 (centres undefined),-8.01% [at 23.5 µM],–
COC(=O)C1=C(C)N(Cc2ccc(Cl)cc2)C(=S)NC1c1ccc(OC)cc1 (centres undefined),-0.047%,–
Cc1cccc2sc(N3CCN(C(=O)c4cccs4)CC3)nc12,-0.821%,–
O=C(NC(=S)Nc1ccc(Br)cc1)C1CCC1,-7.12%,–
COC(=O)C1=C(C)N(Cc2ccc(Cl)cc2)C(=S)NC1c1ccc(Br)cc1 (centres undefined),-1.75% [at 23.5 µM],–
COC(=O)C1=C(C)N(Cc2ccccc2)C(=S)NC1c1ccc(Br)cc1 (centres undefined),23.8% [at 23.5 µM],–
